From PubChem BioAssay (Tox21) come the findings set out here.

Results filed as inconclusive are left out. A number with no mark means an inactive call. The call rests on the fitted dose curve; in most records, active means well fitted cell-killing curve with a large enough effect in the repeat runs (not every such curve was filed as active); inconclusive means weak or mixed curves, or effect the other way; inactive means no such curve, though single readings can be large or run the other way.
On the % scale 0 is the no-effect control and ±100 the full control effect.

The experiment in a line: qHTS assay to identify small molecule antagonists of the farnesoid-X-receptor (FXR) signaling pathway - cell viability counter screen (AID 743221). Further: nearly all actives have a fitted effect of over 50% in size. Particulars: FXR-bla HEK293T viability, CellTiter-Glo luminescence, 16 h; series mostly up to 62.6 µM; activity change, negative = cytotoxicity: at the top concentration. From the text: National Center for Advancing Translational Sciences [NCATS]
NIH Chemical Genomics Center [NCGC]
U.S. Environmental Protection Agency [EPA]
National Institutes of Environmental Health Sciences [NIEHS]
National Toxicology Program [NTP]
U.S. Food and Drug Administration [FDA]
The farnesoid-X-receptor (FXR), a nuclear hormone receptor, is highly expressed in liver, intestine, kidney and adrenal cortex. Natural ligands of FXR are the bile acids (Cholic acid, Chenodeoxy cholic acid etc). FXR is an important regulator of diverse metabolic pathways, including the bile acid homeostasis, lipid and glucose metabolisms. FXR regulates the expression of target genes by binding either as a monomer or as a heterodimer with the retinoid X receptor (RXR). Numerous studies have reported that FXR exerts protective function during cholestasis, diabetes, liver regeneration, and cancer. To identify compounds that inhibit FXR signaling, GeneBLAzer FXR-UAS-bla HEK 293T cell line (Invitrogen, Carlsbad, CA) containing a beta-lactamase reporter gene under the control of a UAS response element was used to screen the Tox21 10K compound library. The cytotoxicity of the Tox21 compound library against the FXR-bla cell line was tested in parallel by measuring the cell viability using CellTiter-Glo assay in the same wells.
Tox21 Assay Protocol Summary:
FXR-bla cells were dispensed at 5000 cells/5uL/well in 1536-well black wall/clear bottom plates using a Multidrop Combi (Thermo Fisher Scientific, Waltham, MA) dispenser. After the assay plates were incubated at 37 C and 5% CO2 for 5 h, 23 nL of compounds dissolved in DMSO, positive controls or DMSO only was transferred to the assay plate by a Pintool station (Kalypsys, San Diego, CA), followed by addition of 1 uL Chenodeoxycholic acid (50 uM, final concentration in the wells). The assay plates were incubated at 37C for 16 h. After 1 uL of LiveBLAzerTM B/G FRET substrate was added using a Bioraptr Flying Reagent Dispenser (FRD) workstation (Beckman Coulter, Indianapolis, IN), the plates were incubated at room temperature for 2 h, and fluorescence intensity was measured by an Envision plate reader (PerkinElmer, Shelton, CT). For cell viability readout that measures cytotoxicity, 4uL/well of CellTiter-Glo reagent was added into the assay plates using a Bioraptr FRD. After 30 min incubation at room temperature, the luminescence intensity in the plates was measured using a ViewLux plate reader (PerkinElmer).
(In qHTS, concentration-response curves come from the screen itself.)
Consider `CCCCCCCCCCCl`, for which the “activity change, negative = cytotoxicity” value is 1.17% [at 81.1 µM]. Next, `N#CCN(CC#N)CCN(CC#N)CC#N`: -10.7%; `CC(CCO)CCCC(C)(C)O` (stereo not given): 0.566%.

With `CC(C)CCCCCCN`, the “activity change, negative = cytotoxicity” value was 17.9%. For `CCN(CC)S(=O)(=O)c1ccc(C(=O)O)cc1` the value was -2.49%; for `CCCC=O`, 1.91%; for `CCCCCN(CCCCC)C(=O)C(CCC(=O)O)NC(=O)c1ccc(Cl)c(Cl)c1` (stereo not given), 9.27%. Next, `CC(C)(C)CC(C)(C)N`: 0.351%.

With `O=C(O)C(O)[C@H](O)[C@@H](O)[C@H](O)[C@H](O)CO` (stereo not given in full), the “activity change, negative = cytotoxicity” value was 5.29% [at 81.1 µM]. Next, `NC(=O)c1ncn([C@@H]2O[C@H](CO)[C@@H](O)[C@H]2O)c1N`: 9.86%; `O=[N+]([O-])c1ccc(CCO)cc1`: 3.33%. In the case of `CCCCC1CCCCC(=O)O1` (stereo not given), the “activity change, negative = cytotoxicity” value was -8.16%. For `NCCNC(=O)c1ccc(Cl)cn1` the value was 0.123%.

Take `CC1(C)OC(=O)Nc2ccc(Br)cc21`: the “activity change, negative = cytotoxicity” value is 9.58%. For `NC(N)=NS(=O)(=O)c1ccc(N)cc1` the value was 8.64%. Turning to `CCCC(=O)O[C@]1(C(=O)CCl)[C@@H](C)C[C@H]2[C@@H]3CCC4=CC(=O)C=C[C@]4(C)[C@@]3(F)C(=O)C[C@@]21C`, the “activity change, negative = cytotoxicity” value was -12%. For `C=CCn1c(=O)n([C@@H]2O[C@H](CO)[C@@H](O)[C@H]2O)c2nc(N)[nH]c(=O)c21` the value was 7.33%. On to `C[C@H](O)C(=O)Nc1c(I)c(C(=O)NC(CO)CO)c(I)c(C(=O)NC(CO)CO)c1I`, for which the “activity change, negative = cytotoxicity” value is -7.29%.

For `O=C(O)/C=C/c1ccc(/C=C/C(=O)O)cc1`, the “activity change, negative = cytotoxicity” value was -1.04%. For `COc1ccc2cc(C=O)ccc2c1` the value was 5.34%. Next, `CCCCOCC(C)OCC(C)O` (stereo not given): 7.81% [at 81.1 µM]. As for `CCO[Si](C)(OCC)OCC`, the “activity change, negative = cytotoxicity” value is -5.15%. For `C=CCOc1nc(OCC=C)nc(OCC=C)n1` the value was -2.89%; for `CC(C)COC(=O)c1ccccc1O`, -7.05%; for `OC[C@H]1O[C@@H]2O[C@H]3[C@H](O)[C@@H](O)[C@@H](O[C@H]4[C@H](O)[C@@H](O)[C@@H](O[C@H]5[C@H](O)[C@@H](O)[C@@H](O[C@H]6[C@H](O)[C@@H](O)[C@@H](O[C@H]7[C@H](O)[C@@H](O)[C@@H](O[C@H]8[C@H](O)[C@@H](O)[C@@H](O[C@H]9[C@H](O)[C@@H](O)[C@@H](O[C@H]1[C@H](O)[C@H]2O)O[C@@H]9CO)O[C@@H]8CO)O[C@@H]7CO)O[C@@H]6CO)O[C@@H]5CO)O[C@@H]4CO)O[C@@H]3CO`, -2.73% [at 29.1 µM]. For `CCCCCCC(=O)OCC` the value was 0.301%; for `CC(=O)CCc1ccc(O)cc1`, -12.9%; for `O=C(O)c1ccccc1S`, -3.68%. As for `COc1cc(CCC(C)=O)ccc1O`, the “activity change, negative = cytotoxicity” value is 15.9%.

Take `CN(C)C(=O)Nc1ccccc1`: the “activity change, negative = cytotoxicity” value is -3.39%. Next, `CCCOc1ccccc1-c1nc2n[nH]nc2c(=O)[nH]1`: 3.95%. Next, `NC(=O)CCCCC1CCSS1` (stereo not given): 16.3%.

On to `NC(=S)Nc1cccc2ccccc12`, for which the activity change, negative = cytotoxicity is 8.25% [at 5.95 µM].

In the case of `COc1ccc(NC(C)=O)cc1`, the “activity change, negative = cytotoxicity” value is 7.67% [at 81.1 µM]. Next, `NS(=O)(=O)c1cc(C2(O)NC(=O)c3ccccc32)ccc1Cl` (stereo not given): -1.93%; `CC/C=C\CCCCO`: -18%. As to `NC(CS)C(=O)O` (stereo not given), the “activity change, negative = cytotoxicity” value is 2.5%. With `C/C=C1\C(=O)C[C@H]2[C@@H]3CCC4=CC(=O)CC[C@]4(C)[C@H]3CC[C@]12C`, the “activity change, negative = cytotoxicity” value was -4.31%. For `CCC(=O)c1cccc(Cl)c1` the value was 1.77% [at 81.1 µM]; for `C[N+](C)(C)CC[N+]1(C)Cc2c(Cl)c(Cl)c(Cl)c(Cl)c2C1`, -8.58%.
